Compound activity as filed in PubChem.
This is a sample that favours compounds with a hit; in the whole collection about 4.6% have one here.
SKKanGAS inh: inhibitors of SKKanGAS S. pyogenes growth in kanamycin (SK-promoter or general growth effect). BacTiter-Glo, 6 h. inhibition, % at 7.5 µM. 1.3% of 300,000 active;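 active = mean replicate score, as percent of positive control median, at least 50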;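 note: strain carries kanamycin resistance gene driven by streptokinase promoter and grows in 40 µg/ml kanamycin; loss of luminescence reflects streptokinase promoter inhibition or plain growth inhibition; 0% = median of DMSO wells and 100% = positive control at its reference dose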
tim23-1 inh: tim23-1 yeast growth inhibition | S. cerevisiae tim23-1 growth, BacTiter-Glo luminescence, 24 h | inhibition, % at 20 µM | 1.3% of 330,000 active | AID 463212;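 active = growth inhibition of the mutant yeast at or above 50%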;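 note: temperature-sensitive mutant grown at 25 °C; plate controls were DMSO-treated mutant yeast for no effect and medium wells lacking yeast for full effect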
V-ATPase pH: regulators of yeast V-ATPase proton transport | S. cerevisiae, pHLuorin cytosolic pH fluorescence | response, % at 10 µM | 0.37% of 350,000 active; in the data active = response mostly above about 7.3%, no sharp cut-off; inactive = mostly below about 5.4%; note: actives read high
PfHsp90 set2: inhibits growth of yeast expressing Plasmodium falciparum Hsp90; inhibition, % at 9.4 µM; 0.32% of 310,000 active; AID 504621; S. cerevisiae expressing PfHsp90, BacTiter-Glo ATP, 48 h; yeast lacking PDR1 and PDR3 efflux regulators;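 active = every replicate shows inhibition above about 80%, whatever the replicate mean, limit read from the data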;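 note: 0% = DMSO neutral controls and 100% = 20 µM radicicol positive controls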
tim10-1 inh: inhibits growth of tim10-1 mutant yeast | S. cerevisiae tim10-1 ts strain growth, BacTiter-Glo, 24 h | inhibition, % at 20 µM | 2.2% of 330,000 active;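 active = inhibition of at least 40%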;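 note: mutant grown at 25 °C; 0% = DMSO wells with yeast and 100% = wells holding no yeast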
TIM10 inh: growth inhibitors of TIM10 yeast strain; S. cerevisiae TIM10 strain growth, BacTiter-Glo luminescence, 24 h; inhibition, % at 10 µM; 1.4% of 330,000 active;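 active = inhibition of 40% or more at the single tested concentration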;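 note: wild-type TIM10 isogenic control strain grown at permissive 25 °C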
The depositor's hits bear a star; nt = no result shown.

SMILES	SKKanGAS inh	tim23-1 inh	V-ATPase pH	PfHsp90 set2	tim10-1 inh	TIM10 inh
O=C(NCc1ccccc1Cl)c1cc(C(=O)C2CC2)c[nH]1	-4	-2	3	23	-7	-4
O=C(Nc1nccs1)c1sc2ccccc2c1Cl	50*	19	1	-6	24	25
N=C1/C(=C\c2ccc(-c3cccc(C(=O)O)c3)o2)C(=O)N=C2SC=C(c3ccccc3)N12	79*	13	1	-11	13	14
O=[N+]([O-])c1ccc(Cc2ccccn2)c([N+](=O)[O-])c1	5	23	2	-15	-7	-17
CCc1cc(C(=O)N2CCCC(CO)(Cc3ccc(F)cc3)C2)n(C)n1 (stereo not drawn)	-8	11	-2	-2	19	6
Cc1c(N/N=C(\C#N)C(=O)c2ccccc2)c(=O)n(-c2ccccc2)n1C	65*	nt	0	18	nt	nt
Cc1cc2oc(C(=O)N(Cc3ccc(N(C)C)cc3)CC3CCCO3)c(C)c2cc1C (stereo not drawn)	32	33	2	-19	25	27
COc1cc(-c2nc(-c3ccc4c(c3)-c3ccccc3S4(=O)=O)c(-c3ccccc3)[nH]2)cc(OC)c1O	66*	27	-5	nt	31	-3
COc1ccc(CN(C)CC(=O)Nc2ccccc2C(=O)NC2CC2)cc1F	nt	6	6	13	4	7
Cc1nc(NC(=O)c2ccc(Cl)cc2)sc1-c1csc(Nc2cccc(F)c2)n1	73*	nt	nt	nt	nt	nt
NS(=O)(=O)c1ccc(CNC(=O)/C=C/c2cccc([N+](=O)[O-])c2)cc1	3	-1	-1	-43	10	-18
Cc1ccc(C(=O)O/N=C(\N)c2ccccn2)cc1	4	38	1	54	38	35
O=C(C1=C(O)C(=O)N(c2ccccc2)C1c1ccc([N+](=O)[O-])cc1)c1cccs1 (stereo not drawn)	59*	27	-2	-10	8	-13
Cc1ccn2c(Nc3ccccc3)c(-c3ccccn3)nc2c1	76*	-21	-3	3	-16	19
CC[n+]1c(/C=C2\Sc3ccccc3N2C)ccc2cccc(C)c21	69*	nt	2	-35	nt	nt
O=C(O)CCCN1C(=O)/C(=C\C(Cl)=C\c2ccccc2)SC1=S	65*	nt	-2	40	nt	nt
CCC(Oc1ccccc1)C(=O)Nc1ccccc1N1CCCC1 (stereo not drawn)	0	32	1	-2	27	9
O=C1Nc2ccccc2S/C1=C/Nc1cccc(Cl)c1	76*	12	2	nt	20	20
O=C(NNC(=O)c1ccccc1OCc1ccccc1Cl)c1csc(N2CCOCC2)n1	60*	23	1	-1	20	25
O=C(CNC(=O)c1sc2ccccc2c1Cl)NCc1ccc(F)cc1	-6	-3	18*	3	-2	-5
Cc1ccc(NC(=O)COC(=O)C2(C)CC2(Cl)Cl)cc1S(=O)(=O)N1CCOCC1 (stereo not drawn)	nt	2	23*	nt	20	6
Cc1oc(-c2ccc(Cl)cc2)nc1CS(=O)CC(=O)NC1CCCCCC1 (stereo not drawn)	0	31	-9	13	33	29
Cc1ccc(CN2CCSCC2)cc1	-4	-1	3	-6	-26	-5
COc1ccc(S(=O)(=O)N2CCCOC2CNC(=O)C(=O)NCc2ccccc2C)cc1 (stereo not drawn)	nt	nt	-1	nt	nt	nt
N=c1oc2cc(O)ccc2cc1C(=O)Nc1ccccn1	nt	-2	nt	nt	-2	-4
CCCCCCCC/C=C\CCCCCCCC(=O)O	2	2	9	-25	-4	-22
COc1ccc(NC(=O)c2ccc(S(=O)(=O)N3CCOCC3)o2)cc1	-8	-2	4	4	-9	-12
C/C(=N\NC(=S)NCc1ccccc1)c1ccc2ccccc2c1OC(F)F	67*	34	1	6	25	39
Cc1ccc(Oc2ccc3c(c2)C(=O)N(c2ccc(S(=O)(=O)Nc4nccs4)cc2)C3=O)cc1	93*	-6	3	3	14	-3
CC(C)C(Sc1nc(-c2ccccc2)cc(-c2ccccc2)c1C#N)C(=O)O (stereo not drawn)	53*	19	0	-9	18	24
